Results filed as inconclusive are left out. Unmarked numbers belong to inactive results. Active and inactive are the calls of the source. Calls come from the whole dose curve; as a rule, active = well fitted curve in the direction sought with a large enough effect; inconclusive = small, poorly fitted or top-dose-only effect, or another doubt; inactive = no such curve, though single readings can be large or run the other way.
Assay: Confirmation Concentration-Response Assay for Inhibitors of Tau Fibril Formation, Total Fluorescence Counterscreen for Fluorescence Polarization
Conditions: Alexa594-tau K18 total fluorescence counterscreen, interference, tau K18 with P301L mutation; series mostly up to 100 µM; fluorescence change, negative = quenching: at the top concentration
Text: NIH Molecular Libraries Probe Production Network [MLPCN] NIH Chemical Genomics Center [NCGC] MLPCN Grant: X01 MH083262-01 Assay Provider: Carlo Ballatore, University of Pennsylvania NCGC Assay Overview: The microtubule-associated protein tau is an abundant protein in the axons of neurons that stabilizes microtubules. With its ability to modulate microtubule dynamics, tau contributes directly or indirectly, to key structural and regulatory cellular functions. Particularly important is the influence tau exerts on axonal transport, which allows signaling molecules, trophic factors and other essential cellular constituents to travel along the axons. Under pathological conditions, tau becomes sequestered into insoluble aggregates called neurofibrillary tangles. This phenomenon is believed to have pathological consequences by promoting axonal transport deficits that ultimately lead to synaptic dysfunction and neuronal loss. To identify inhibitors of tau aggregation, a heparin-induced tau fibril formation assay was used that employed a recombinantly expressed fragment of tau, K18 (Q242-E372), bearing a P301L mutation (Gustke et al. 1994; Hong et al. 1998). […] Total fluorescence (555 nm excitation and 632 nm emission) was measured to identify fluorescent or absorbent compounds at this wavelength. Such compounds may be artifacts that interfere with the Alexa 594 Tau fluorescence polarization assay. Gustke, N., B. Trinczek, et al. (1994). "Domains of tau protein and interactions with microtubules." Biochemistry 33(32): 9511-22. Hong, M., V. Zhukareva, et al. (1998). "Mutation-specific functional impairments in distinct tau isoforms of hereditary FTDP-17." Science 282(5395): 1914-7. Li, W. and V. M. Lee (2006). "Characterization of two VQIXXK motifs for tau fibrillization in vitro." Biochemistry 45(51): 15692-701. von Bergen, M., S. Barghorn, et al. (2001). "Mutations of tau protein in frontotemporal dementia promote aggregation of paired helical filaments by enhancing local beta-structure." J Biol Chem 276(51): 48165-74.
For screening, 2 uL/well human K18 P301L (15 uM unlabeled and 0.24 uM Alexa 594-labeled tau final concentrations) in reagent buffer (100 mM sodium acetate pH 7) was dispensed into black solid 1536-well plates (Grenier) using a solenoid-based dispenser. Following transfer of 23 nL compound or DMSO vehicle by a pin tool, 2 uL/well heparin (20 uM final concentration) in reagent buffer was added and the plate centrifuged 15 s at 1000 RPM. Plates were incubated 6 hr at 37 C and then 1 uL/well ThT (30 uM final concentration) was added. After a 1 hr ambient incubation, the plates were read by an Envision (Perkin Elmer) to monitor Alexa 594 FP (555 nm excitation and 632 nm emission). Keywords: NIH Roadmap, MLPCN, MLI, MLSMR, NCGC, qHTS, tau, tauopathies, Alzheimer's disease, fibril, neurodegeneration, aggregation

Compared with O=C(Cc1ccccc1)Nc1sc2c(c1C(=O)Nc1ccc(Cl)cc1)CCOC2, CC1CCc2c(sc(NC(=O)Cc3ccccc3)c2C(=O)Nc2ccc(Cl)cc2)C1 (stereo not given) is higher in “fluorescence change, negative = quenching” value (“fluorescence change” for short): -16.6% [at 57.1 µM] for the first, -0.241% [at 57.1 µM] for the second.

First: O=C(Cc1ccccc1)Nc1sc2c(c1C(=O)Nc1cccc(Cl)c1)CCCC2
Second: COc1ccc(NC(=O)c2c(NC(=O)Cc3ccccc3)sc3c2CCCC3)cc1
The “fluorescence change” value of the first is lower: -7.93% [at 57.1 µM] for the first, -7.74% [at 57.1 µM] for the second.

CCOC(=O)c1nn(-c2ccc(OC)cc2)c(=O)c2c(NC(=O)Cc3ccccc3)scc12 and CCOC(=O)c1ccc(-n2nc(C(=O)OCC)c3csc(N)c3c2=O)cc1 are the same in “fluorescence change” value: -11.1% [at 57.1 µM] for the first, -11.1% [at 57.1 µM] for the second.

Going from COc1ccc(-n2nc(C(=O)O)c3csc(N)c3c2=O)cc1 to Nc1scc2c(C(=O)O)nn(-c3ccccc3)c(=O)c12, the “fluorescence change” value rises from -15.8% [at 57.1 µM] to 4.44% [at 57.1 µM].

Compared with CCOC(=O)c1c(N)sc2c1CCOC2, CCOC(=O)c1c(N)sc2c1CN(C)CC2 is lower in “fluorescence change” value: 17.4% [at 57.1 µM] for the first, 14% [at 57.1 µM] for the second.

Going from Cn1sc(NC(=O)c2ccccc2)nc1=O to CC(=O)Nc1sc(C)c2cnn(-c3ccccc3)c(=O)c12, the “fluorescence change” value falls from 4.66% [at 57.1 µM] to 4.58% [at 57.1 µM].

Compared with CCOC(=O)N1CCN(C(=O)CN2C(=O)/C(=C\c3cccc(OC)c3)SC2=S)CC1, COc1cccc(/C=C2/SC(=S)N(CC(=O)Nc3nnc(C)s3)C2=O)c1 is higher in “fluorescence change” value: -16.9% [at 57.1 µM] for the first, -9.01% [at 57.1 µM] for the second.

Compared with Nc1scc2c(CO)nn(-c3ccccc3)c(=O)c12, Cc1sc(N)c2c(=O)n(-c3ccccc3)ncc12 is lower in “fluorescence change” value: -2.64% [at 57.1 µM] for the first, -11.4% [at 57.1 µM] for the second.

Compared with COC(=O)C1CCc2sc(N)c(C(=O)OCc3ccccc3)c21 (stereo not given), CCOC(=O)c1nn(-c2ccccc2)c(=O)c2c(N)sc(C)c12 is lower in “fluorescence change” value: -3.27% [at 57.1 µM] for the first, -20.4% [at 57.1 µM] for the second.

First: CN(C(=S)Nc1cccnc1)c1ccc(O)cc1
Second: COc1ccc2[nH]c(=O)c(CNc3cccc(C)c3)cc2c1
The “fluorescence change” value of the first is higher: 5.46% for the first, -6.53% for the second.

First: O=C(O)CC1S/C(=N/N=C/c2ccc(-c3ccccc3[N+](=O)[O-])o2)NC1=O (stereo not given)
Second: O=C(O)CC1S/C(=N/N=C/c2ccc(-c3ccc(Cl)cc3[N+](=O)[O-])o2)NC1=O (stereo not given)
The “fluorescence change” value of the first is higher: 4.83% for the first, 3.16% for the second.

First: COC(=O)c1c(NC(=O)CCCOc2ccc(C(C)(C)C)cc2)sc2c1C(C(=O)OC)CC2 (stereo not given)
Second: COC(=O)c1c(NC(=O)CCCOc2cccc(C)c2)sc2c1C(C(=O)OC)CC2 (stereo not given)
The “fluorescence change” value of the first is higher: 4.07% for the first, 2.92% for the second.

First: N#Cc1cccc(NC(=O)c2ccc3c(c2)N(Cc2cccc(Cl)c2)C(=O)c2ccccc2S3(=O)=O)c1
Second: Cc1ccc(N2C(=O)SC(Cc3ccccc3)C2=O)cc1 (stereo not given)
The “fluorescence change” value of the first is lower: -2.79% for the first, 14.2% for the second.

First: Cc1nc2ccccc2oc1=O
Second: Cc1cc2c(N)cccc2nn1
The “fluorescence change” value of the first is lower: 11.2% for the first, 29.3% for the second.

First: O=S(=O)(c1ccc(NC(=S)N/N=C/c2ccc(N3CCOCC3)cc2)cc1)N1CCOCC1
Second: Cc1ccc(C(=O)Nc2nc(=O)n(C(=O)C3CC3)s2)cc1
The “fluorescence change” value of the first is lower: 2.35% for the first, 12.3% for the second.

Compared with CCn1c(CSc2nccn2C)nc2cc(C(=O)O)ccc21, O=C(O)CN1C(=O)/C(=C/c2ccc(-c3cccc(Cl)c3)o2)SC1=S is lower in “fluorescence change” value: 35.7% for the first, -10.4% for the second.

Compared with COC(=O)c1ccccc1NC(=O)CSc1nc2sc3c(c2c(=O)[nH]1)CCCC3, COC(=O)c1c(NC(=O)C(C)(C)C)sc2c1C(C(=O)OC)CC2 (stereo not given) is lower in “fluorescence change” value: 1.44% for the first, -17% for the second.

First: Cc1ccc(-c2ccc(/C=N/N=C3/NC(=O)C(CC(=O)O)S3)o2)c([N+](=O)[O-])c1 (stereo not given)
Second: Cc1[nH]c(=O)c(C#N)cc1-c1ccncc1
The “fluorescence change” value of the first is higher: 4.37% for the first, 2.45% for the second.

Going from Cn1cc(Cl)c(C(=O)Nc2cccc(Cl)c2Cl)n1 to Nc1c(-c2ccncc2)cc[nH]c1=O, the “fluorescence change” value falls from 2.07% to -12.5%.

With O=C(NCCCO)Nc1ccc2nc(-c3ccco3)c(-c3ccco3)nc2c1 the Potency was 3.16 µM [quencher] (active).
For CCOC(=O)c1nn(-c2ccc(OC)cc2)c(=O)c2c(N)scc12, the Potency was “inactive”.

From PubChem BioAssay AID1694 (National Center for Advancing Translational Sciences (NCATS), 2009)
